Bioassay records as filed in PubChem.
KB-3-1 tox = KB-3-1 parental cell cytotoxicity; KB-3-1 viability, CellTiter-Glo ATP luminescence, 72 h; Potency, µM (top dose mostly 46.1 µM), usual class: cytotoxic; actives 1.4% (n = 400,000); AID 1347075; note: nearly all actives have a fitted effect of over 60% in size
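Screening of KB-3-1 cells (DMEM, 10% FBS, phenol-red free) ran from lowest to highest compound concentration; after 72 h at 37 °C viability was read luminescently and curves fitted.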
KB-V1 cytotox = KB-V1 MDR subline cytotoxicity | KB-V1 MDR cells viability, CellTiter-Glo, 72 h | Potency, µM (doses to about 46.1 µM), hits mostly cytotoxic | AID 1347076 | actives 3.4% (n = 400,000); note: nearly all actives have a fitted effect of over 60% in size
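KB-V1, DMEM (no phenol red) + 10% FBS; cpd pin-transferred, titration series; 72 h, 37 degrees C; CellTiter-Glo, luminescence. Data normalized, curve-fit.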
HT1080 IDH1KD tx = HT-1080 IDH1 knockdown cell toxicity (counter line). actives 2% (n = 360,000). HT-1080 IDH1 knockdown viability, ATP luminescence, 48 h. Potency, µM (highest dose often 46.1 µM), actives largely listed as cytotoxic
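CellTiter-Glo luminescence after 48 h compound exposure at 37 degrees C of IDH1-knockdown HT-1080 cells in 5% FBS RPMI. %Activity scaled between DMSO wells and cell-free media wells, with curves fitted and assigned curve classes.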
DT40 TDP1 CPT = DT40-hTDP1 cell growth loss with CPT; chicken DT40 Tdp1-/-;hTDP1 cells + 20 nM CPT, ATP luminescence, 48 h; Potency, µM (top dose mostly 46.2 µM), most hits filed as inhibitors; actives 12% (n = 420,000); AID 686979; note: nearly all actives have a fitted effect of over 55% in size
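Chicken DT40 Tdp1-/- cells complemented with human TDP1, 400 cells/well, exposed to compounds plus 20 nM camptothecin for at least 48 h at 37 C; viability read as ATP content by CellTiter-Glo luminescence.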
TDP1 cell noCPT = qHTS for Inhibitors of human tyrosyl-DNA phosphodiesterase 1 (TDP1): qHTS in cells in absence of CPT. AID 686978, 2013. Potency, µM (series often up to 46.2 µM), hits mostly inhibitors. actives 15% (n = 420,000). DT40 Tdp1-/- hTDP1 cells, no CPT, ATP luminescence, 48 h; note: nearly all actives have a fitted effect of over 55% in size
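Growth of hTDP1-complemented DT40 Tdp1-knockout cells is measured by ATP luminescence after at least 48 hr compound exposure at 37 °C, with DMSO substituting for the 20 nM CPT used in the parallel screen.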
HT1080-NT tox = kills 2HG-producing HT-1080-NT fibrosarcoma cells. HT-1080-NT fibrosarcoma viability, CellTiter-Glo ATP luminescence, 48 h. Potency, µM (titrated, usually from 46.1 µM), actives largely listed as cytotoxic. actives 1.6% (n = 360,000);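 note: NT is the 2HG producing partner of a matched IDH1 knockdown line; nearly all actives have a fitted effect of over 55% in size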
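Compounds were tested in concentration-response format on HT-1080-NT cells for 48 hours at 37 degrees C. Cell viability came from CellTiter-Glo luminescence; curves were classified by r2, response magnitude and activity.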
Large screens that a line does not name were inactive; ! = repeats disagree. Shown are actives, neighbours in structure and some others; about 19% of the full set was active somewhere. Calls come from the whole dose curve; as a rule, active = well fitted curve in the direction sought with a large enough effect; inconclusive = small, poorly fitted or top-dose-only effect, or another doubt; inactive = no such curve, though single readings can be large; an effect the other way counts as inactive or inconclusive.

COc1ccc2[nH]c3c(c2c1)CCN1C(=O)N([C@@H](C)C(=O)NCc2ccccc2)C(=O)[C@]31C	DT40 TDP1 CPT inconclusive, TDP1 cell noCPT inconclusive
CCN1CCN(c2ccc(NC(=O)CCc3c(C)nc4c(-c5ccccc5)c(C)nn4c3C)cc2)CC1	KB-3-1 tox inconclusive, KB-V1 cytotox inconclusive, HT1080 IDH1KD tx inconclusive, DT40 TDP1 CPT inconclusive, TDP1 cell noCPT 16µM
Cc1ccccc1NC(=O)COc1coc(CN2CCN(c3ccccc3)CC2)cc1=O	DT40 TDP1 CPT inconclusive, TDP1 cell noCPT inconclusive
CCOCCCn1c(=S)[nH]c2cc(C(=O)NCCCN(CC)CC)ccc2c1=O	none
CC(=O)N(C)c1ccc(NC(=S)Nc2ccc(C(C)C)cc2)cc1	DT40 TDP1 CPT 16µM, TDP1 cell noCPT 26µM
COc1ccc(S(=O)(=O)Nc2ccccc2C(=O)NCc2cccnc2)cc1	TDP1 cell noCPT inconclusive
Cc1onc(-c2ccccc2)c1-c1nnc(CN2CCN(S(=O)(=O)c3ccccc3F)CC2)o1	KB-3-1 tox inconclusive, KB-V1 cytotox 3.3µM, DT40 TDP1 CPT 21µM, TDP1 cell noCPT inconclusive
CC1CCCCC1NC(=O)CNC(=O)c1cccs1 (stereo not given)	none
O=C(NC(=S)Nc1ccc(-c2ccc(CO)o2)cc1)c1cccs1	TDP1 cell noCPT inconclusive
COC(=O)C1CCN(C(=O)c2cc(-c3ccco3)nc3ccccc23)CC1	TDP1 cell noCPT inconclusive
CC(C)(C)OC(=O)N(Cc1ccccc1)Cc1ccccc1OCc1cccc(NC(=O)c2ccccc2)c1	KB-3-1 tox inconclusive, KB-V1 cytotox inconclusive, DT40 TDP1 CPT 16µM, TDP1 cell noCPT 16µM
CN(C)c1nc(N)c2ncc(=S)[nH]c2n1	none
O=C(Nc1ccc(F)cc1F)N1CCCC(c2nc(-c3ccc(F)cc3)no2)C1 (stereo not given)	DT40 TDP1 CPT 18µM, TDP1 cell noCPT inconclusive
COc1cc(/C=C2/SC(=S)N(Cc3ccccc3)C2=O)cc(Cl)c1O	KB-3-1 tox inconclusive, DT40 TDP1 CPT 16.4µM, TDP1 cell noCPT 13µM
C=C(Br)COC(c1ccco1)[C@H](Cc1ccccc1)NC(=O)OC(C)(C)C (stereo not given in full)	KB-3-1 tox inconclusive, KB-V1 cytotox inconclusive, DT40 TDP1 CPT inconclusive, TDP1 cell noCPT 11µM (no result: HT1080 IDH1KD tx, HT1080-NT tox)
COc1ccccc1N1CCN(CC(=O)c2ccc3ccn(C(C)=O)c3c2)CC1	DT40 TDP1 CPT 2.9µM, TDP1 cell noCPT inconclusive
CCOC(=O)N1CCN(c2ccc(C(C)=O)cc2F)CC1	none
CCC(C)Oc1ccccc1C1CC(=O)NC2=C1C(=O)CCC2 (stereo not given)	KB-3-1 tox inconclusive, KB-V1 cytotox inconclusive, HT1080 IDH1KD tx inconclusive, DT40 TDP1 CPT 26µM, TDP1 cell noCPT inconclusive, HT1080-NT tox inconclusive
CCN(c1ccccc1)S(=O)(=O)c1cccc(C(=O)NCCN2CCOCC2)c1	none
COC(=O)C1=CN(c2cccc(OCc3ccccc3)c2)C(N)=C(C#N)C1c1cccc(OC)c1OC (stereo not given)	KB-V1 cytotox inconclusive, DT40 TDP1 CPT 15µM, TDP1 cell noCPT 15µM
Cc1ccc2c(CN3CCN(S(=O)(=O)c4ccc(Cl)cc4)CC3)cc(=O)oc2c1C	KB-V1 cytotox inconclusive, DT40 TDP1 CPT inconclusive, TDP1 cell noCPT 16µM
C=C(C)C1COc2cc3oc(=O)ccc3cc2O1 (stereo not given)	none (no result: KB-3-1 tox, KB-V1 cytotox, HT1080 IDH1KD tx, HT1080-NT tox)
CCC(NC(=O)c1ccncc1)c1ccccc1 (stereo not given)	TDP1 cell noCPT inconclusive
Nc1ccc(-c2nc3nc(N)nc(N)c3nc2-c2ccc(N)cc2)cc1	none
COc1ccc(NS(=O)(=O)c2ccc(N3CCOCC3)c(NC(=O)c3cccc(F)c3)c2)cc1	KB-3-1 tox inconclusive, HT1080 IDH1KD tx inconclusive, DT40 TDP1 CPT 9.2µM, TDP1 cell noCPT 8.2µM
COc1cccc(OC)c1C(=O)Nc1ccccc1N1CCCCC1	KB-3-1 tox inconclusive, KB-V1 cytotox inconclusive, DT40 TDP1 CPT inconclusive, TDP1 cell noCPT inconclusive
Cc1ccc(S(=O)(=O)N2CCN(CC(O)c3ccccc3)CC2)cc1C (stereo not given)	KB-V1 cytotox inconclusive
COc1cc(Br)c(CC(=O)NC2CC2)cc1OC	none
COc1ccc(-c2cnc(SCC(=O)Nc3ccc4c(c3)OCO4)n2Cc2ccco2)cc1	DT40 TDP1 CPT 18.4µM, TDP1 cell noCPT 18.4µM, HT1080-NT tox inconclusive
CN(C)CCC(Oc1ccccc1OCc1ccccc1)c1ccccc1 (stereo not given)	HT1080 IDH1KD tx inconclusive, DT40 TDP1 CPT inconclusive, TDP1 cell noCPT 16µM, HT1080-NT tox inconclusive
O=C(O)c1ccccc1C(=O)NCc1ccc(F)cc1	none
Cc1ccc(-c2cc(-c3cccc(F)c3)n[nH]2)c(O)c1	HT1080 IDH1KD tx inconclusive, TDP1 cell noCPT inconclusive, HT1080-NT tox inconclusive
Cc1cc(C)c(OCC(=O)Nc2ccc(S(=O)(=O)N3CCCC3)cc2)c(C)c1	KB-3-1 tox inconclusive, KB-V1 cytotox inconclusive, DT40 TDP1 CPT inconclusive, TDP1 cell noCPT inconclusive, HT1080-NT tox inconclusive
CCOC(=O)c1cc2[nH]c3ccccc3c2[n+](-c2ccc([N+](=O)[O-])cc2)c1N	KB-3-1 tox inconclusive, DT40 TDP1 CPT 12µM, TDP1 cell noCPT 8.2µM, HT1080-NT tox inconclusive
Cc1cccc(OCCNC(=O)c2ccc(Cl)c(S(=O)(=O)NCc3cccnc3)c2)c1	KB-3-1 tox 1.5µM, KB-V1 cytotox inconclusive, HT1080 IDH1KD tx inconclusive, DT40 TDP1 CPT 3.7µM, TDP1 cell noCPT 2.6µM, HT1080-NT tox inconclusive
Cc1onc(-c2ccccc2Cl)c1C(=O)NCCn1c(C)cc2ccccc21	DT40 TDP1 CPT inconclusive, TDP1 cell noCPT 29µM
C[C@@]12C(=O)OC(=O)[C@@]1(C)C1CCC2O1	none (no result: KB-3-1 tox, KB-V1 cytotox, HT1080 IDH1KD tx, HT1080-NT tox)
CCOc1ccc(NC(=O)/C(C#N)=C\c2ccc(-c3ccc(Cl)cc3)o2)cc1	DT40 TDP1 CPT inconclusive, TDP1 cell noCPT 10.3µM (no result: HT1080 IDH1KD tx, HT1080-NT tox)
Cc1nc(Nc2nc3ccccc3o2)nc2c1CCCC2	none (no result: HT1080 IDH1KD tx, DT40 TDP1 CPT, TDP1 cell noCPT, HT1080-NT tox)
CCn1c(SCc2cccc(OC)c2)nc2ccccc2c1=O	DT40 TDP1 CPT 10µM, TDP1 cell noCPT 21µM
COc1cccc2c(=O)n(CC(=O)Nc3ccccc3F)ccc12	none
Cc1ccc(S(=O)(=O)N2CCCN(C)c3nc4ccccc4nc32)cc1	KB-V1 cytotox 16.4µM, DT40 TDP1 CPT inconclusive, TDP1 cell noCPT 16.4µM
